By AC50 is commonly meant the midpoint of the concentration-response curve, whichever way the signal moves.

Activity calls are given as the source filed them. Rule for the calls, unless noted: active = hit-call score of the fitted dose curve at least 0.9, where 1 is the maximum; inconclusive = response in the unintended direction; inactive = score below 0.9.

Estrogen receptor beta (Homo sapiens), sequence (Q92731 whole entry, looked up, the tested form may be a part): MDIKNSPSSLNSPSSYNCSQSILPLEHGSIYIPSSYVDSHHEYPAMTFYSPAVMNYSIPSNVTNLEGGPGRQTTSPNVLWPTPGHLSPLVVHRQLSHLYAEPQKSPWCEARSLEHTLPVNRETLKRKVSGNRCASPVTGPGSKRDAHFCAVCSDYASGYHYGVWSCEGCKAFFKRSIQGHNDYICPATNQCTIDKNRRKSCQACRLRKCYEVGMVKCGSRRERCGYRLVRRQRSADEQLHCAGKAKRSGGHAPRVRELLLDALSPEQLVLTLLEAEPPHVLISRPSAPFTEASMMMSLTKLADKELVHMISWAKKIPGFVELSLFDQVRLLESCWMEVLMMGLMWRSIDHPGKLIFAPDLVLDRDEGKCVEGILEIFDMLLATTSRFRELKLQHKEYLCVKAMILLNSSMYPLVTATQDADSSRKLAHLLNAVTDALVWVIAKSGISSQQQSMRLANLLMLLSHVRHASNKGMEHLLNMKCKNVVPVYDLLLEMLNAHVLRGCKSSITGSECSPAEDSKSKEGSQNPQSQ
Estrogen receptor (Homo sapiens), sequence (P03372 whole entry, looked up): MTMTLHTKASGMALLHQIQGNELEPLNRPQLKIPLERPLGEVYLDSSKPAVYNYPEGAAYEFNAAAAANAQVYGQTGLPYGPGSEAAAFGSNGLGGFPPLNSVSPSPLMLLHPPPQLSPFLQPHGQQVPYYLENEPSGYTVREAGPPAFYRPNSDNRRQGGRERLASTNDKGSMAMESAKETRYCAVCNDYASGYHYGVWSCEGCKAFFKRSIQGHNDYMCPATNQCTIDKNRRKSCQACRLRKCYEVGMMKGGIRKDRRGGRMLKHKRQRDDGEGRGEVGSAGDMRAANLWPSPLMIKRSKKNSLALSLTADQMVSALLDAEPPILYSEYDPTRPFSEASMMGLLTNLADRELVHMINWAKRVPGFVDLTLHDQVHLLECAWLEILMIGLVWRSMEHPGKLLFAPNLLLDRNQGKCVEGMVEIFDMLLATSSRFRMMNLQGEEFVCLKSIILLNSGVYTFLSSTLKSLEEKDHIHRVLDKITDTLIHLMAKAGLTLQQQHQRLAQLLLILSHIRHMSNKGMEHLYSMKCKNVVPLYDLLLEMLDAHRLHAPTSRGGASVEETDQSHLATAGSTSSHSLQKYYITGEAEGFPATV

The target in one assay is Estrogen receptor beta (Homo sapiens) (UniProt Q92731). As to the kind of experiment: OT_ER_ERbERb_1440: Odyssey Thera (OT) 24-hour HEK293T Protein-Complementation Assay for Estrogen Receptor-beta/-beta Homodimer (AID 2283380).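 Note: scored as signal increase over DMSO baseline for both agonists and antagonists.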 Put shortly:
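HEK293T cells stably expressing ER beta LBD (aa 310-547) homodimer fragment-complementation reporter, dosed 24 h. Cells formaldehyde-fixed, Draq5-stained; gain in nuclear (agonist) or nuclear plus cytoplasmic (antagonist) fluorescence versus DMSO read by laser scanning cytometry.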
`CC(=O)OCCOC(C)=O`: the molecule was classed as inactive.

Consider `OCCN1CCNCC1`, for which the result was inactive.

With `C=CCOc1nc(OCC=C)nc(OCC=C)n1`, the half-maximal activity concentration (AC50) is 25.5 µM (active).

On to `C=CC[N+](C)(C)CC=C`, for which the molecule was classed as inactive.

Take `CCCCCOC(=O)CCC`: the outcome was inactive.

As to `COc1ccc(O)cc1`, the outcome was inactive.

On to `O=C(O)CCCCCCCC(=O)O`, for which the molecule was called inactive.

Regarding `CCCCCCCCC`, the molecule was called inactive.

Consider `c1ccc(CCCc2ccccn2)cc1`, for which the call was inactive.

In the case of `CC(C)(N)CO`, the result was inactive.

On to `OCCOCCOCCOCCO`, for which the outcome was inactive.

With `CCCCc1ccc(N)cc1`, the call was inactive.

Regarding `C=C(C)C(=O)O`, the outcome was inactive.

With `O=C(O)c1ccc([N+](=O)[O-])cc1`, the call was inactive.

With `CCCCCCCCCCCCCC(=O)O`, the result was inactive.

`C=CC(C)(O)CCC=C(C)CCC=C(C)C` (centres undefined): the molecule was classed as inactive.

As to `Cc1ccc(S)cc1`, the result was inactive.

In the case of `NCCCN1CCOCC1`, the outcome was inactive.

For `CC1=CC(=O)NS(=O)(=O)O1`, the molecule was classed as inactive.

With `BrC1CCC(Br)C(Br)CCC(Br)C(Br)CCC1Br` (centres undefined), the result was inactive.

On to `CCN(CC)c1ccc2c(-c3ccccc3C(=O)O)c3ccc(=[N+](CC)CC)cc-3oc2c1`, for which the concentration at half-maximal activity (AC50) was 12.2 µM (active).

Consider `C[Si](O[Si](C)(C)C)O[Si](C)(C)C`, for which the molecule was classed as inactive.

As for `CCCCOCCOCCOCCOCCO`, the call was inactive.

As for `OC1OC[C@@H](O)[C@H](O)[C@H]1O` (some centres undefined), the molecule was called inactive.

Regarding `CC(C)CCCCCCCOC(=O)c1ccc(C(=O)OCCCCCCCC(C)C)c(C(=O)OCCCCCCCC(C)C)c1`, the molecule was classed as inactive.

Turning to `C=O`, the molecule was classed as inactive.

The target of a further assay is Estrogen receptor (Homo sapiens) (UniProt P03372). Nature of the assay: OT_ERa_GFPERaERE_0480: Odyssey Thera (OT) 8-hour HeLa Transcription Induction Assay for Estrogen Receptor (AID 2283381; active = hit-call score of the fitted dose curve at least 0.9, where 1 is the maximum; inactive = score below 0.9). Put shortly:
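HeLa cells expressing GFP reporter under estrogen response element, imaged 8 h after dosing. GFP induction quantified by high-content fluorescence microscopy image analysis; gain of signal fitted versus DMSO.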
Regarding `CC(=O)OCCOC(C)=O`, the result was inactive.

Regarding `OCCN1CCNCC1`, the molecule was called inactive.

Take `CCCCCCCCC`: the molecule was called inactive.

Take `CN(C)CCCN`: the molecule was classed as inactive.

For `CC(=O)C=CC1=C(C)CCCC1(C)C`, the outcome was inactive.

As for `c1ccc(CCCc2ccccn2)cc1`, the molecule was classed as inactive.

Turning to `CC(C)(N)CO`, the molecule was called inactive.

In the case of `OCCOCCOCCOCCO`, the outcome was inactive.

In the case of `CC(C)(C)C(=O)c1ccccc1`, the result was inactive.

Regarding `CCCCc1ccc(N)cc1`, the outcome was inactive.

Consider `C=C(C)C(=O)O`, for which the call was inactive.

On to `CCCCCCCCCCCCCC(=O)O`, for which the molecule was classed as inactive.

With `Cc1ccc(S)cc1`, the outcome was inactive.

Consider `NCCCN1CCOCC1`, for which the outcome was inactive.

For `BrC1CCC(Br)C(Br)CCC(Br)C(Br)CCC1Br` (centres undefined), the outcome was inactive.

In the case of `CCN(CC)c1ccc2c(-c3ccccc3C(=O)O)c3ccc(=[N+](CC)CC)cc-3oc2c1`, the molecule was classed as inactive.

As to `CCCCOCCOCCOCCOCCO`, the outcome was inactive.

`CC(=O)OCCC(C)CC(C)(C)C` (centres undefined): the outcome was inactive.

For the origin of these results see PubChem BioAssay (EPA / NIEHS).
